Assay results as given in PubChem BioAssay AID1159580 (chemical genetic matrix, 2015).
“And” between values parts separate entries of the source, which are not always exact repeats. Identical values can stand only once. Hit rate of the full screen: of about 5,500 compounds, about 2,000 (36%) were called active. Not shown: some 18% with an inconclusive outcome. No stated cut-off is given here; in the data, active means normalized growth mostly below about 0.91 (no sharp cut-off); inconclusive means no clear call, values can overlap the other calls; inactive means mostly above about 0.92. The list shows a part of the results.

Assay: chemical genetic growth profiling, strain panel (AID 1159580);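 further: tested at 20 µM; growth read once vehicle control cultures reached saturation at 30 °C; 1 = growth at the plate median or of vehicle wells; lower values mean less growth of the strain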
Conditions: S. cerevisiae deletion strains, growth OD

Measured: normalized growth

CC1(C)CC2C1CCC1(C)OC1CCC2(C)O (centres undefined)
inactive: locus YAL013W, strain DEP1, hits give low values 1.02 | locus YAL021C, strain ccr4, hits give low values 1.01 | locus YAL026C, strain drs2, hits give low values 1.05 | locus YAL030W, strain snc1, hits give low values 1.03 | locus YBL061C, strain skt5, hits give low values 1.04 | locus YBR009C, strain hhf1, hits give low values 1.06 | locus YBR021W, strain FUR4, hits give low values 1.01 | locus YBR023C, strain chs3, hits give low values 1.05 | locus YBR171W, strain sec66, hits give low values 1.06 | locus YBR229C, strain ROT2, hits give low values 1 | locus YBR231C, strain swc5, hits give low values 1.04 | locus YBR279W, strain paf1, hits give low values 1.03 | locus YCL011C, strain gbp2, hits give low values 1.04 | locus YCL016C, strain dcc1, hits give low values 1.03 | locus YCL029C, strain bik1, hits give low values 1.03 | locus YCL061C, strain MRC1, hits give low values 1.04 | locus YCL069W, strain vba3, hits give low values 1.04 | locus YCR088W, strain abp1, hits give low values 1.04 | locus YDL005C, strain med2, hits give low values 1.03 | locus YDL035C, strain GPR1, hits give low values 1.03 | locus YDL040C, strain nat1, hits give low values 1.03 | locus YDL074C, strain BRE1, hits give low values 1.07 | locus YDL101C, strain DUN1, hits give low values 1.03 | locus YDL185W, strain tfp1, hits give low values 1.01 | locus YDL192W, strain arf1, hits give low values 1.03 | locus YDR001C, strain nth1, hits give low values 1.03 | locus YDR069C, strain doa4, hits give low values 1.06 | locus YDR101C, strain arx1, hits give low values 0.987 | locus YDR137W, strain rgp1, hits give low values 1.07 | locus YDR159W, strain sac3, hits give low values 1.11 | locus YDR162C, strain NBP2, hits give low values 1.06 | locus YDR195W, strain ref2 1.01 | locus YDR297W, strain sur2, hits give low values 1.05 | locus YDR318W, strain mcm21, hits give low values 1.04 | locus YDR334W, strain swr1, hits give low values 1.04 | locus YDR335W, strain msn5, hits give low values 1.04 | locus YDR388W, hits give low values 1.02 | locus YDR392W, strain spt3, hits give low values 1.01 | locus YDR502C, strain sam2, hits give low values 1.06 | locus YEL003W, strain gim4, hits give low values 1.04 | locus YEL037C, strain rad23, hits give low values 1.03 | locus YEL061C, strain CIN8 (second series), hits give low values 1.03 | locus YEL061C, strain CIN8, hits give low values 1.02 | locus YER015W, strain faa2, hits give low values 1.04 | locus YER016W, strain bim1, hits give low values 1.04 | locus YER110C, hits give low values 1.01 | locus YER111C, strain swi4, hits give low values 1.03 | locus YER155C, strain BEM2 (second series), hits give low values 1.07 | locus YER155C, strain BEM2, hits give low values 1.03 | locus YER167W, strain BCK2, hits give low values 1.01 | locus YFR010W, strain ubp6, hits give low values 1.05 | locus YGL078C, strain dbp3, hits give low values 1.02 | locus YGL086W, strain mad1, hits give low values 1.02 | locus YGL167C, strain pmr1, hits give low values 1.03 | locus YGL173C, strain kem1, hits give low values 1.06 | locus YGL227W, strain vid30, hits give low values 1.03 | locus YGL240W, strain doc1, hits give low values 1.04 | locus YGL248W, strain PDE1, hits give low values 1.05 | locus YGL253W, strain hxk2, hits give low values 1.07 | locus YGR135W, strain pre9, hits give low values 1.04 | locus YGR252W, strain gcn5, hits give low values 1.17 | locus YHR013C, strain ard1, hits give low values 1.05 | locus YHR027C, strain rpn1, hits give low values 1.06 | locus YHR030C, strain SLT2, hits give low values 1.02 | locus YHR079C, strain IRE1 (second series), hits give low values 1.01 | locus YHR079C, strain IRE1, hits give low values 1.04 | locus YHR094C, strain hxt1, hits give low values 1.01 | locus YHR129C, strain ARP1, hits give low values 1.02 | locus YHR142W, strain chs7, hits give low values 1.06 | locus YHR200W, strain rpn10, hits give low values 1.04 | locus YIL066C, strain RNR3, hits give low values 1.02 | locus YIL073C, strain SPO22, hits give low values 1.12 | locus YIL125W, strain kgd1, hits give low values 1.01 | locus YIR030C, strain dcg1, hits give low values 1.01 | locus YJL092W, strain hpr5, hits give low values 1.04 | locus YJL095W, strain BCK1 (second series), hits give low values 1.03 | locus YJL095W, strain BCK1, hits give low values 1.08 and 1.04 | locus YJL115W, strain asf1, hits give low values 1.04 | locus YJL129C, strain trk1, hits give low values 1.08 | locus YJL134W, strain LCB3, hits give low values 1.02 | locus YJL154C, strain vps35, hits give low values 1.03 | locus YJL164C, strain tpk1, hits give low values 1.04 | locus YJL166W, strain qcr8, hits give low values 1.05 | locus YJL168C, strain set2, hits give low values 1.02 | locus YJL187C, strain SWE1 (second series), hits give low values 1.06 | locus YJL187C, strain SWE1, hits give low values 1.05 | locus YJR043C, strain POL32, hits give low values 1.04 | locus YJR066W, strain TOR1, hits give low values 0.961 | locus YKL009W, strain mrt4, hits give low values 1.01 | locus YKL068W, hits give low values 1 | locus YKL085W, strain MDH1 (second series), hits give low values 1 | locus YKL085W, strain MDH1, hits give low values 1 | locus YKL160W, strain elf1, hits give low values 1.02 | locus YKR001C, strain vps1, hits give low values 1.1 | locus YKR026C, strain gcn3, hits give low values 1.04 | locus YKR091W, strain srl3, hits give low values 1.02 | locus YLL001W, strain dnm1, hits give low values 1.01 | locus YLL026W, hits give low values 1.04 | locus YLL041C, strain sdh2, hits give low values 1.03 | locus YLR027C, strain aat2, hits give low values 1.05 | locus YLR039C, strain RIC1, hits give low values 1.2 | locus YLR058C, strain SHM2, hits give low values 1.05 | locus YLR102C, strain apc9, hits give low values 1.01 | locus YLR113W, strain HOG1, hits give low values 1.03 | locus YLR221C, strain rsa3, hits give low values 1.07 | locus YLR258W, strain gsy2, hits give low values 1.05 | locus YLR262C, strain YPT6 (second series), hits give low values 1.06 | locus YLR268W, strain sec22, hits give low values 1.04 | locus YLR320W, strain mms22, hits give low values 1.07 | locus YLR342W, strain FKS1 (second series), hits give low values 1.09 | locus YLR342W, strain FKS1, hits give low values 1.05 | locus YLR357W, strain rsc2, hits give low values 1.07 | locus YLR370C, strain arc18, hits give low values 1.04 | locus YLR371W, strain rom2, hits give low values 0.999 | locus YLR384C, strain iki3, hits give low values 1.05 | locus YLR418C, strain cdc73, hits give low values 1.11 | locus YML016C, strain PPZ1, hits give low values 1.01 | locus YML032C, strain rad52, hits give low values 1.04 | locus YML120C, strain ndi1, hits give low values 1.03 | locus YML124C, strain tub3, hits give low values 0.999 | locus YMR058W, strain fet3, hits give low values 1.05 | locus YMR078C, strain ctf18, hits give low values 1.01 | locus YMR125W, strain sto1, hits give low values 1.05 | locus YMR129W, hits give low values 1.02 | locus YMR205C, strain PFK2, hits give low values 1.06 | locus YMR223W, strain ubp8, hits give low values 1.05 | locus YMR231W, strain pep5, hits give low values 1.04 | locus YMR263W, strain SAP30, hits give low values 1.02 | locus YMR307W, strain GAS1, hits give low values 1.1 | locus YNL067W, strain RPL9B, hits give low values 1.03 | locus YNL071W, strain lat1, hits give low values 1.04 | locus YNL128W, strain TEP1, hits give low values 1.04 | locus YNL153C, strain GIM3, hits give low values 1.05 | locus YNL183C, strain NPR1, hits give low values 0.975 | locus YNL209W, strain ssb2, hits give low values 1.03 | locus YNL233W, strain BNI4, hits give low values 1.07 | locus YNL248C, strain rpa49, hits give low values 1.05 | locus YNL250W, strain rad50, hits give low values 1.04 | locus YNL271C, strain bni1, hits give low values 1.03 | locus YNL298W, strain CLA4, hits give low values 1.01 | locus YNL307C, strain MCK1, hits give low values 1.01 | locus YNL322C, strain KRE1 (second series), hits give low values 1.04 | locus YNL322C, strain KRE1, hits give low values 1.02 | locus YNR049C, strain mso1, hits give low values 1.04 | locus YNR052C, strain pop2, hits give low values 1.03 | locus YOL006C, strain TOP1, hits give low values 1.19 | locus YOL012C, strain htz1 1 | locus YOL147C, strain pex11, hits give low values 1.02 | locus YOR001W, strain rrp6, hits give low values 1.08 | locus YOR061W, strain CKA2, hits give low values 1.02 | locus YOR069W, strain VPS5, hits give low values 1.02 | locus YOR070C, strain gyp1, hits give low values 1.05 | locus YOR080W, strain dia2, hits give low values 1.03 | locus YOR083W, strain WHI5, hits give low values 1.03 | locus YOR106W, strain vam3, hits give low values 1.04 | locus YOR136W, strain idh2, hits give low values 1 | locus YOR144C, strain elg1, hits give low values 1.01 | locus YOR184W, strain ser1, hits give low values 1.05 | locus YOR231W, strain MKK1, hits give low values 1.05 | locus YOR265W, strain rbl2, hits give low values 1.04 | locus YOR270C, strain vph1, hits give low values 1.14 | locus YOR290C, strain snf2, hits give low values 1.04 | locus YOR316C, strain cot1, hits give low values 1 | locus YPL051W, strain arl3, hits give low values 1.05 | locus YPL055C, strain LGE1, hits give low values 1.06 | locus YPL078C, strain atp4, hits give low values 1.02 | locus YPL106C, strain sse1, hits give low values 1.02 | locus YPL240C, strain hsp82, hits give low values 1.03 | locus YPL256C, strain CLN2, hits give low values 1.04 | locus YPR119W, strain clb2, hits give low values 1.02 | locus YPR141C, strain kar3, hits give low values 0.991 | locus YPR163C, strain tif3, hits give low values 1.04 | locus YPR167C, strain met16, hits give low values 1 | strain wtn01, hits give low values 1.04
